In PubChem BioAssay (NCI):
Compounds without any hit were thinned out: in the full panel of roughly 83,000, 20% have a hit.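 For each line, cells grew in 96-well plates with the test compound present at a single concentration for 48 hours.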 The source made the active and inactive calls. The calls were made as follows: active = growth percent below 10; inactive = the rest.

The compounds below were run on MDA-MB-435 melanoma (assay: NCI-60 one-dose screen, 48 h (100 = growth as untreated, 0 = no growth, -100 = all killed)). Conditions: 10 µM unless noted.

Compound	growth
Cc1cc2c(-c3nc4ccccc4n3C)c(O)c(O)cc2c(O)c1-c1c(C)cc2c(-c3nc4ccccc4n3C)c(O)c(O)cc2c1O	34.2% (inactive)
O=C(CN1CCN(c2cccc(Cl)c2)CC1)N1CCN(c2nnc(-c3ccc(Cl)cc3)c(-c3ccc(Cl)cc3)n2)CC1	72.3% (inactive)
CCCC(=O)NNc1[nH]c(-c2cc(OC)c(OC)c(OC)c2)cc1C(=O)OCC	101% (inactive)
CSCc1ncc(-c2ccc(C(F)(F)F)cc2)c(NC2CCCCCC2)n1	78.7% [25 µM] (inactive)
CCOC1=C(Cl)C(=O)C(OCC)=C(Cl)C1=O	100% (inactive)
CC(=O)c1nn(-c2ccc(C)cc2)cc1C(=O)c1cc2c(ccc3ccccc32)oc1=O	99% (inactive)

These compounds were tested on SW-620 colon in the same assay as above. Conditions: 10 µM unless noted.

Compound	growth
CC1Cc2cc(F)ccc2-n2cccc21 (stereo unspecified)	96.1% (inactive)
Cc1c(O)c(N=Nc2ccc(C(=O)O)c(O)c2)c2ccccc2c1O	84.8% (inactive)
COc1ccc(-c2nc(Nc3nc4ccccc4[nH]3)nc(N)c2C#N)cc1	108% (inactive)
CC(C)(C)c1ccc([I+]c2ccc(C(C)(C)C)cc2)cc1	14.9% (inactive)
C=CN(C)S(C)(=O)=O	19.9% (inactive)
CCOC(=O)C1CCCN1C(=O)C1(NC(C)=O)CCCC1 (stereo unspecified)	99.6% (inactive)
COc1cc(OC)c(NC(=O)n2ncc3cc(Nc4ncnc5ccccc45)ccc32)cc1Cl	116% (inactive)
Cc1ccc([C@@H]2C[C@H](O)Cc3ccccc3N2)s1	101% (inactive)
CCCCCCCCCCC1OC(C)CC(C)O1 (stereo unspecified)	103% (inactive)
CCc1c(C)c2ccc(OCC(=O)N=Nc3c(O)[nH]c4ccccc34)c(C)c2oc1=O	-29.2% (active)
COc1ccccc1Cn1cc2c(c1)-c1oncc1CC2	27% (inactive)
CC[C@H](Nc1ncnc2nc[nH]c12)c1nc2cccc(NCc3ccc(C(=O)NO)nc3)c2c(=O)n1-c1ccccc1	47.2% (inactive)
COc1ccc(CNCCCN2C(=O)c3ccc4c5c(ccc(c35)C2=O)C(=O)N(CCCNCc2ccc(OC)c(OC)c2OC)C4=O)c(OC)c1OC	-94.6% (active)
O=C(N/N=C/c1coc2ccccc2c1=O)c1cc2oc(-c3ccccc3)cc2[nH]1	102% (inactive)
CCOC(=O)c1cc(C(=O)c2ccc(Br)cc2)n2cc(C)cc(C)c12	103% (inactive)
O=C(/C=C1\C(=O)N(Cc2ccccc2)c2ccccc21)c1ccc(OCCN2CCCCC2)cc1	-45.7% (active)
Cc1nnc(/N=C2\NC(=O)/C(=C/C=C/c3ccccc3)S2)s1	74.1% (inactive)
O=c1oc2ccc3ccccc3c2cc1-c1ccnc2[nH]c(=S)[nH]c(=O)c12	105% (inactive)
Cn1cnc2nc[nH]c2c1=S	99.8% (inactive)
COc1ccc(Cn2cc3c(c2-c2ccc(O)cc2)CCc2cnoc2-3)cc1	22.5% (inactive)

Compound	growth
CC(Br)c1nc2ccccc2cc1C(N)=O (stereo unspecified)	110% (inactive)
c1cc(C2CCCCC2)ccc1OCCCCCCN1CCNCC1	-37.7% (active)
CC(O)CN(CC(C)O)N(CC(C)O)CC(C)O (stereo unspecified)	104% (inactive)
COc1ccc2nc3cc(Cl)ccc3c(NCCCNC(C)=O)c2c1	27% (inactive)
O=C1N/C(=N\c2nnc(-c3ccc(O)cc3)s2)S/C1=C\c1ccccc1O	96.1% (inactive)
CCCCCc1ccnc(CC(=O)c2ccc(OC)cc2)c1	88.4% (inactive)
NC(=O)CC(NC(=O)COc1ccc(Cl)cc1Cl)C(=O)O (stereo unspecified)	105% (inactive)
COc1cc2ncnc(Nc3ccc4c(cnn4C(=O)Nc4ccccc4)c3)c2cc1OC	103% (inactive)
CCC(C)(CC)c1ccc(O)c(C)c1	107% (inactive)
CC(O)C(N)=O (stereo unspecified)	105% (inactive)
CCCCCCCCC1OC1CCCCCCCC(=O)O (stereo unspecified)	108% (inactive)
CC(=O)NCCN	107% (inactive)
COc1cc(NC(C)CCCN)c2nc(C)ccc2c1OC (stereo unspecified)	104% (inactive)
O=C1/C(=C\c2cn(-c3nc(N4CCOCC4)nc(N4CCOCC4)n3)c3ccccc23)c2ccccc2N1c1c(Cl)cccc1Cl	84.5% (inactive)
Cc1cc2c(-c3nc4ccccc4n3C)c(O)c(O)cc2c(O)c1-c1c(C)cc2c(-c3nc4ccccc4n3C)c(O)c(O)cc2c1O	54.3% (inactive)
O=C(CN1CCN(c2cccc(Cl)c2)CC1)N1CCN(c2nnc(-c3ccc(Cl)cc3)c(-c3ccc(Cl)cc3)n2)CC1	76.7% (inactive)
CCCC(=O)NNc1[nH]c(-c2cc(OC)c(OC)c(OC)c2)cc1C(=O)OCC	109% (inactive)
CSCc1ncc(-c2ccc(C(F)(F)F)cc2)c(NC2CCCCCC2)n1	53.1% [25 µM] (inactive)
CCOC1=C(Cl)C(=O)C(OCC)=C(Cl)C1=O	110% (inactive)
CC(=O)c1nn(-c2ccc(C)cc2)cc1C(=O)c1cc2c(ccc3ccccc32)oc1=O	100% (inactive)
